Measured values taken from PubChem BioAssay (NCATS).
A number with no mark means an inactive call. Results filed as inconclusive are left out. Entries that show only a call come without a potency. Activity calls are given as the source filed them. Unless noted, calls follow the shape of the dose curve; as a rule, active = well fitted curve in the direction sought with a large enough effect; inconclusive = small, poorly fitted or top-dose-only effect, or another doubt; inactive = no such curve, though single readings can be large; an effect the other way counts as inactive or inconclusive.

Assays:
[1] = molecular target: Alpha-galactosidase (Coffea arabica) (UniProt Q42656); assay: Counterscreen for Glucocerebrosidase Inhibitors: qHTS Assay for Coffee Bean alpha-Galactosidase at pH 4.5 (AID 957); also: series mostly up to about 77 µM
Procedure, shortened: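 Enzyme is added first (2 nM final), then compounds titrated from 0.7 nM to 77 uM, then 80 uM 4-methylumbelliferyl alpha-D-galactopyranoside; after 20 min at room temperature a pH 10 NaOH/glycine stop precedes fluorescence reading at 365/440 nm.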

[2] = molecular target: Alpha-galactosidase (Coffea arabica) (UniProt Q42656); assay: Counterscreen for Glucocerebrosidase Inhibitors: qHTS Assay for Coffee Bean alpha-Galactosidase at pH 5.9 (AID 998)
Procedure, shortened: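 Fluorogenic 4-MU substrate hydrolysis, 80 uM substrate and 2 nM coffee bean alpha-galactosidase, pH 5.9 citrate buffer, 20 min at room temperature, then NaOH/glycine stop. Titration 0.7 nM–77 uM, normalized to no-enzyme and enzyme controls, AC50 via Hill equation.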

[3] = Validation screen for inhibitors of Lassa infection (AID 463096; calls by dose curve; also: potency is read from the fitted curve at half-maximal effect)
[4] = Inducers of the Endoplasmic Reticulum Stress Response (ERSR) in human glioma: Validation (AID 504836)
Procedure, shortened: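 ERSR induction read as luciferase luminescence (Bright-Glo, 10 min at room temperature) in stably transfected human U87-MG glioma cells exposed to compounds for 16 h, using GRP78 as sensor.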

[5] = qHTS for Inhibitors of the Functional Ribonucleoprotein Complex (vRNP) of Lassa (LASV) Arenavirus: LASV Primary Screen - GLuc reporter signal (AID 1347082; calls by dose curve; tested in HEK293 reporter line; also: series mostly up to about 57 µM; nearly all actives have a fitted effect of over 60% in size)
[6] = qHTS for Inhibitors of the Functional Ribonucleoprotein Complex (vRNP) of Lassa (LASV) Arenavirus: Viability assay - alamar blue signal for LASV Primary Screen (AID 1347083; calls by dose curve; tested in HEK293 reporter line; also: series mostly up to about 57 µM; nearly all actives have a fitted effect of over 80% in size)
[7] = qHTS for Inhibitors of the Functional Ribonucleoprotein Complex (vRNP) of Lymphocytic Choriomeningitis Arenaviruses (LCMV): Viability assay - alamar blue signal for LCMV Primary Screen (AID 1347085; calls by dose curve; tested in HEK293 reporter line; also: series mostly up to about 57 µM; nearly all actives have a fitted effect of over 80% in size)
[8] = molecular target: Nucleoprotein (Lymphocytic choriomeningitis virus (strain Armstrong)) (UniProt P09992); assay: qHTS for Inhibitors of the Functional Ribonucleoprotein Complex (vRNP) of Lymphocytic Choriomeningitis Arenaviruses (LCMV): LCMV Primary Screen - GLuc reporter signal (AID 1347086; calls by dose curve; also: series mostly up to about 57 µM; nearly all actives have a fitted effect of over 70% in size)
Nucleoprotein (Lymphocytic choriomeningitis virus (strain Armstrong)), sequence (P09992 whole entry, looked up): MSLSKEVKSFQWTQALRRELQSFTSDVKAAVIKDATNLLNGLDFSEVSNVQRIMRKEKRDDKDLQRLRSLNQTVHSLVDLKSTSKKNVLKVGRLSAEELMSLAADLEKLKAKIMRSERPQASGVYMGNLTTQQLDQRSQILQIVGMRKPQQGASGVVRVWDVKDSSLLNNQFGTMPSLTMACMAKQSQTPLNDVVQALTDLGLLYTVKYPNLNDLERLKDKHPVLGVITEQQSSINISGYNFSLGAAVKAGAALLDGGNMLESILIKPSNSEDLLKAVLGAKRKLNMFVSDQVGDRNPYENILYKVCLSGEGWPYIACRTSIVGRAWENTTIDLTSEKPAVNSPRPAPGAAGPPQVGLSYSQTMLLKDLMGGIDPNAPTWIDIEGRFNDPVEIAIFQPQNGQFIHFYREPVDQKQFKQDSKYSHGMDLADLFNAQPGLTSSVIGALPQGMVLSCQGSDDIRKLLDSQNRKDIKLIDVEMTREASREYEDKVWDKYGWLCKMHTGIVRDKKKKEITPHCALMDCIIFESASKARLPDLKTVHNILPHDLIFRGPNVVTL

Alpha-galactosidase (Coffea arabica), sequence (Q42656 whole entry, looked up): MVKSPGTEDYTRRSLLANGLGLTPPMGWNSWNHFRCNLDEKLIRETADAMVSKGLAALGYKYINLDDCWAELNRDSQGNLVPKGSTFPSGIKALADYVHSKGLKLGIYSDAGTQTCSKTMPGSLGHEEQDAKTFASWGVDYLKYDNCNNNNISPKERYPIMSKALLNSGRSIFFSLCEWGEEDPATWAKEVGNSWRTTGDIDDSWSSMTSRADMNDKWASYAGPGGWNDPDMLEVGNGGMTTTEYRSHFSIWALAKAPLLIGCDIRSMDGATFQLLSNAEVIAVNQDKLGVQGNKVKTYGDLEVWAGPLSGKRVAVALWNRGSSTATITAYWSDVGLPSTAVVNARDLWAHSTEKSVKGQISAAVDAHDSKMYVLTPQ

| Compound | outcome [1] | outcome [2] | Potency [3] | outcome [4] | Potency [5] | Potency [6] | Potency [7] | Potency [8] |
| --- | --- | --- | --- | --- | --- | --- | --- | --- |
| COc1ccccc1N1CCN(CCN2C(=O)CC3(CCCC3)CC2=O)CC1 | inactive | inactive | inactive | inactive | inactive | inactive | inactive | inactive |
| C[C@@H](NC(=O)/C(C#N)=C/c1ccc(O)c(O)c1)c1ccccc1 | inactive | inactive | inactive | inactive | inactive | inactive | inactive | inactive |
| NCCCCCCCCCCN | inactive | inactive | inactive | inactive | inactive | inactive | inactive | inactive |
| N[C@H](C(=O)O)[C@H](O)C(=O)O | inactive | inactive | inactive | inactive | inactive | inactive | inactive | inactive |
| O=C(OCCN1CCOCC1)C1(c2ccccc2)CCCCC1 | inactive | inactive | inactive | inactive | inactive | inactive | inactive | inactive |
| CCCCN1CCC(n2c(=O)[nH]c3ccccc32)CC1 | inactive | inactive | inactive | inactive | inactive | inactive | inactive | inactive |
| O=C(O)C1=CCCNC1 | inactive | inactive | inactive | inactive | inactive | inactive | inactive | inactive |
| CCn1c(=O)[nH]c2cc(Cl)c(Cl)cc21 | inactive |  | inactive | inactive | inactive | inactive | inactive | inactive |
| O=C(O)c1ccccc1Nc1cccc(OCc2ccc3ccccc3n2)c1 | inactive | inactive | inactive | inactive | inactive | inactive | inactive | inactive |
| N#Cc1cc2nc(O)c(O)nc2cc1[N+](=O)[O-] | inactive | inactive | inactive | inactive | inactive | inactive | inactive | inactive |
| C[C@@H]1C(=O)NC2=Nc3cccc(Cl)c3CN21 | inactive | inactive | inactive | inactive | inactive | inactive | inactive | inactive |
| CCC(=O)N1CCN(C(=O)c2ccccc2)CC1 | inactive | inactive | inactive | inactive | inactive | inactive | inactive | inactive |
| CC[N+](CC)(CC)CC(=O)Nc1c(C)cccc1C | inactive | inactive | inactive | inactive | inactive | inactive | inactive | inactive |
| COc1ccccc1N1CCN(CCCCN2C(=O)c3ccccc3C2=O)CC1 | inactive | inactive | inactive | inactive | inactive | inactive | inactive | inactive |
| Nc1ccc(-c2ccc3ccccc3n2)cc1 | inactive | inactive | inactive | inactive | inactive | inactive | inactive | inactive |
| COc1ccc2c(c1)c(CC(=O)O)c(C)n2Cc1ccc(Cl)cc1 | inactive | inactive | inactive | inactive | inactive | inactive | inactive | inactive |
| C[C@H](NC(=O)/C(C#N)=C/c1ccc(O)c(O)c1)c1ccccc1 | inactive | inactive | inactive | inactive | inactive | inactive | inactive | inactive |
| COc1cccc(C(=O)NCCN2CCN(c3ccc(Cl)cc3)CC2)c1 | inactive | inactive | inactive | inactive | inactive | inactive | inactive | inactive |
| NCCCCN | inactive | inactive | inactive | inactive | inactive | inactive | inactive | inactive |
| C=CC[C@H](N)C(=O)O | inactive | inactive | inactive | inactive | inactive | inactive | inactive | inactive |
| CCCN(CC1CC1)c1nc(C)nc(Nc2c(Cl)cc(Cl)cc2Cl)c1Cl | inactive | inactive | inactive | inactive | inactive | inactive | inactive | inactive |
| Cc1ccc2c(c1)C(N1CCN(C)CC1)=Nc1cccnc1N2 | inactive | inactive | inactive | inactive | inactive | inactive | inactive | inactive |
| COc1cc(/C=C(\C#N)C(=O)c2ccc(O)c(O)c2)cc(I)c1O | inactive | inactive | inactive | inactive | inactive | inactive | inactive | inactive |
| CC(C)(CO)Cc1cc(C(C)(C)C)c(O)c(C(C)(C)C)c1 | inactive | inactive | inactive | inactive | inactive | inactive | inactive | inactive |
| Cc1nc(N=Nc2cc(S(=O)(=O)O)c3cc([N+](=O)[O-])cc(S(=O)(=O)O)c3c2)c(COP(=O)(O)O)c(C=O)c1O | inactive | inactive | inactive | inactive | inactive | inactive | inactive | inactive |
| COC(=O)[C@H](NC(=O)c1cc(-c2ccccc2)nc2ccccc12)c1ccccc1 | inactive | inactive | inactive | inactive | inactive | inactive | inactive | inactive |
| COc1cc(CC(=O)O)ccc1O | inactive | inactive | inactive | inactive | inactive | inactive | inactive | inactive |

| Compound | outcome [1] | outcome [2] | Potency [3] | outcome [4] | Potency [5] | Potency [6] | Potency [7] | Potency [8] |
| --- | --- | --- | --- | --- | --- | --- | --- | --- |
| O=[N+]([O-])c1cccc2cn[nH]c12 | inactive | inactive | inactive | inactive | inactive | inactive | inactive | inactive |
| C[N+](C)(CCCCCC[N+](C)(C)CCCN1C(=O)c2cccc3cccc(c23)C1=O)CCCN1C(=O)c2cccc3cccc(c23)C1=O | inactive | inactive | inactive | inactive | inactive | inactive | inactive | inactive |
| NOCC(=O)O | inactive | inactive | inactive | inactive | inactive | inactive | inactive | inactive |
| O=c1[nH]ccc2c(O)cccc12 | inactive | inactive | inactive | inactive | inactive | inactive | inactive | inactive |
| CNC(=O)c1cc2c(cn1)[nH]c1ccccc12 | inactive | inactive | inactive | inactive | inactive | inactive | inactive | inactive |
| CCCn1c(=O)[nH]c(=O)c2[nH]cnc21 | inactive | inactive | inactive | inactive | inactive | inactive | inactive | inactive |
| NCCSSCCN | inactive | inactive | inactive | inactive | inactive | inactive | inactive | inactive |
| COc1ccccc1N1CCN(CCN(C(=O)c2ccc(F)cc2)c2ccccn2)CC1 | inactive | inactive | inactive | inactive | inactive | inactive | inactive | inactive |
| O=C(O)C1=CCCN(CCON=C(c2ccccc2)c2ccccc2)C1 | inactive | inactive | inactive | inactive | inactive | inactive | inactive | inactive |
| O=C(O)c1cc([N+](=O)[O-])ccc1NCCCc1ccccc1 | inactive | inactive | inactive | inactive | inactive | inactive | inactive | inactive |
| O=C(O)C1=CCNCC1 | inactive | inactive | inactive | inactive | inactive | inactive | inactive | inactive |
| CNc1cc(NS(=O)(=O)c2ccc(N)cc2)nc(NC)n1 | inactive | inactive | inactive | inactive | inactive | inactive | inactive | inactive |
| Cn1c(=O)[nH]c2ncn(C)c2c1=O | inactive | inactive | inactive | inactive | inactive | inactive | inactive | inactive |
| c1ccc2c(c1)CC(N1CCN(c3cccc4c3OCCO4)CC1)C2 | inactive | inactive | inactive | inactive | inactive | inactive | inactive | inactive |
| O=C(O)CC[C@@H](C(=O)O)N1C(=O)c2ccccc2C1=O | inactive | inactive | inactive | inactive | inactive | inactive | inactive | inactive |
| NC(N)=NCCCCN=C(N)N | inactive | inactive | inactive | inactive | inactive | inactive | inactive | inactive |
| CC(N)=O | inactive | inactive | inactive | inactive | inactive | inactive | inactive | inactive |
| COc1ccccc1N1CCN(CCCCNC(=O)c2ccc3ccccc3c2)CC1 | inactive | inactive | 11.2 µM (active) | inactive | inactive | inactive | inactive | inactive |
| O=C(O)c1cc(=O)cc(C(=O)O)[nH]1 | inactive | inactive | inactive | inactive | inactive | inactive | inactive | inactive |
| O=c1[nH]c2ccccc2c2ccccc12 | inactive | inactive | inactive | inactive | inactive | inactive | inactive | inactive |
| Cn1cc(C(=O)OCC2CCN(CCNS(C)(=O)=O)CC2)c2ccccc21 | inactive | inactive | inactive | inactive | inactive | inactive | inactive | inactive |
| Cc1ccc([N+](=O)[O-])cc1S(=O)(=O)N(C)C | inactive | inactive | inactive | inactive | inactive | inactive | inactive | inactive |
| NCCCCN=C(N)N | inactive | inactive | inactive | inactive | inactive | inactive | inactive | inactive |
| Cc1cc2c(cc1Cl)N(C(=O)Nc1ccnc3ccccc13)CC2 | inactive | inactive | inactive | inactive | inactive | inactive | inactive | inactive |
| O=C(O)c1cc2cc(F)ccc2[nH]1 | inactive | inactive | inactive | inactive | inactive | inactive | inactive | inactive |
| O=C1NC(c2cccc([N+](=O)[O-])c2)=CCN1c1ccccc1O | inactive | inactive | inactive | inactive | inactive | inactive | inactive | inactive |
